Compound activity as filed in PubChem BioAssay.
Compounds with a hit are over-represented: about 1.6% of the library has one in this group of screens.
LMNA splice mod – LMNA splicing modulation | Potency, µM (top dose mostly 46.1 µM), most hits filed as inhibitors | actives 0.01% (n = 200,000) | HeLa LMNA splicing GFP/RFP minigene ratio, 48 h; active = well fitted inhibition curve with a large enough effect in the signal ratio, with a control signal flat, not every such curve was filed as active; inconclusive = small, poorly fitted or top-dose-only effect, or effect the other way, or a change in a side signal; the % refers to the signal ratio
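S3 HeLa stable clones carrying a lamin A-EGFP splicing minigene plus DsRed2 were seeded at 600 cells/well in Opti-MEM with 2% FBS, pin-dosed and incubated 48 h at 37°C. Acumen cytometry (488 nm) gave the GFP/RFP total-intensity ratio.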
NPSR antagonist – antagonists of human neuropeptide S receptor cAMP signaling. CHO-NPSR cells, cAMP TR-FRET, antagonist mode. Q6W5P4. actives 1% (n = 220,000). AID 1461. Potency, µM (titrated, usually from 38.3 µM), usual class: inhibitors; note: nearly all actives have a fitted effect of over 50% in size
Target sequence (Q6W5P4 whole entry, looked up): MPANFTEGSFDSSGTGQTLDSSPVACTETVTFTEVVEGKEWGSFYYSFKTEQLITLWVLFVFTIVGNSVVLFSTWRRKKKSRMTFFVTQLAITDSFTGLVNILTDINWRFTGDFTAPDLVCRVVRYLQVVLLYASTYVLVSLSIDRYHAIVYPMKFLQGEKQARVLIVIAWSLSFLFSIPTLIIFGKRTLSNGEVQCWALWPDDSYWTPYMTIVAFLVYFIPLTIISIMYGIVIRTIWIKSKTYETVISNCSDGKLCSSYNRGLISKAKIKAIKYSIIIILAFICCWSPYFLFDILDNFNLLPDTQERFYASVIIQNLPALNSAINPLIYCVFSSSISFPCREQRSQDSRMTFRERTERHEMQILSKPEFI
HTT aggregate – reduces HttQ103-GFP aggregates in PC12 cells | PC12 HttQ103-GFP aggregates, Acumen cytometry, 40 h | Potency, µM (top dose mostly 46.1 µM), actives largely listed as inhibitors | actives 1.1% (n = 220,000); note: nearly all actives have a fitted effect of over 60% in size
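Ecdysone-promoter PC12 model expressing HTT exon 1 Q103 fused to GFP, induced by tebufenozide at 100 nM final. Compounds titrated; aggregates sized 1–25 µm scored on a 488 nm laser cytometer.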
IMPase Li cell – membrane-permeable IMPase blocker, potentiated with lithium; Potency, µM (series often up to 59.4 µM), actives largely listed as inhibitors; actives 0.35% (n = 210,000); CHO-M1 cells, IP1 TR-FRET (IP-One), carbachol + lithium;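 note: IP1 builds up when IMPase is blocked and the TR-FRET signal falls; nearly all actives have a fitted effect of over 50% in size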
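Lithium-sensitised IP1 accumulation assay; M1-expressing CHO cells treated 30 min at 37C with compound. Competitive antibody detection by time-resolved FRET followed a 10 min room-temperature lysis step.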
IMPase inh – cell-permeable inhibitors of inositol monophosphatase (IMPase). AID 901. 120,000 tested, under 10 active. P97697. CHO-M1 cells, IP1 accumulation, HTRF TR-FRET ratio. inhibition (IP1 accumulation), % at 46.1 µM; active = well fitted curve in the direction sought with a large enough effect in the signal ratio, not every such curve was filed as active; inconclusive = small, poorly fitted or top-dose-only effect, or a change in a side signal; inactive = no such curve, though single readings can be large or run the other way; the % refers to the signal ratio;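 note: cells stimulated with carbachol in lithium chloride buffer; higher means more IMPase inhibition seen as more IP1 and lower FRET ratio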
Target sequence (P97697 whole entry, looked up): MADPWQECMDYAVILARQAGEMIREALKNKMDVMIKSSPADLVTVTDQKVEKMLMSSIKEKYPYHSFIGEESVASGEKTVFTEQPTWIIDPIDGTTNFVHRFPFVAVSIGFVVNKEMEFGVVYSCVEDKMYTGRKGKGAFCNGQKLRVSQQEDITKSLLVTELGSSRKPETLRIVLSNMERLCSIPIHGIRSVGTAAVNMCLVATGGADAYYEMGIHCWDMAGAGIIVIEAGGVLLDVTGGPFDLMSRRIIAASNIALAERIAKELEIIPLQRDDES
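CHO-M1, 2000 cells/well, cultured 16–30 h; cpd up to 46 uM; carbachol (50 uM solution, stimulation buffer w/ 50 mM LiCl, pH 7.4), 30 min 37C; IP-One TR-FRET, 10 min RT; Ex 320/Em 665, 620; Hill-fit AC50.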
HTT cytoprotect – Huntington cell model cytoprotection by ATP luminescence; AID 1471; Potency, µM (series often up to 56.4 µM), most hits filed as activators; PC12 HTT-Q103 induced, cytoprotection, ATP luminescence, 40 h; actives 0.14% (n = 230,000); note: nearly all actives have a fitted effect of over 45% in size
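Huntington model: PC12 line, ecdysone-inducible HTTQ103 exon1–GFP, tebufenozide 100 nM. Test articles in a dose series. Endpoint luminescence from cellular ATP.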
Numbers stand for hits; . = inactive; ? = inconclusive; / = not tested or not shown; ! = a repeat was not active; [ ] = dose if it differs, or a comment. Unless noted, calls come from the whole dose curve; as a rule, active = well fitted curve in the direction sought with a large enough effect; inconclusive = small, poorly fitted or top-dose-only effect, or another doubt; inactive = no such curve, though single readings can be large; an effect the other way counts as inactive or inconclusive.

SMILES | LMNA splice mod | NPSR antagonist | HTT aggregate | IMPase Li cell | IMPase inh | HTT cytoprotect
CCCCCCCCCCOc1cc2c(=O)c(C(=O)OCC)c[nH]c2cc1OCC | / | / | . | / | / | .
CC1(C)CC(=O)c2c(oc3cc4c(cc23)OCO4)C1 | / | / | / | . | / | .
O=C(C1=C(O)C(=O)N(CCCN2CCOCC2)C1c1ccncc1)c1cc2ccccc2o1 (stereo not given) | . | . | . | . | . | .[10 µM]
CC(C)Cc1nc(N2CCN(C(=O)c3ccccc3)CC2)c(C#N)c2c1CCC2 | ? | 2µM | ? | . | . | .
CCc1nnc(NC(=O)CSc2nc(C3CCCCC3)nc3ccccc23)s1 | . | . | . | 7.9µM | ? | .
COc1ccc(C(=O)Nc2nc(-c3cccs3)c(NC(C)=O)s2)cc1 | . | . | . | . | . | .[10 µM]
CCn1c(-c2ccc(N(C)C)cc2)nc2ccccc21 | . | ? | 10µM | . | . | .
CC(=O)N(C[C@@H](O)CO)c1c(I)c(C(=O)NC[C@@H](O)CO)c(I)c(C(=O)NC[C@@H](O)CO)c1I | . | / | / | . | . | ?
O=C(CSc1nccn1-c1cccc(Cl)c1)Nc1cccc(C(F)(F)F)c1 | . | / | / | / | / | /
N#CC(C#N)=C(Nc1ccc(F)cc1)SCc1cccc(Br)c1 | ? | . | 2.2µM | . | / | .[10 µM]
Cc1ccsc1/C=C1/NC(=O)N(Cc2ccc(F)cc2)C1=O | / | . | .[9.22 µM] | . | / | .
Nc1c2c(nc3ccccc13)CCC[C@H]2O | / | / | / | / | . | .[1.9 µM]
CCc1ccc(-c2nc(CSCC(=O)N3CCN(c4ncccn4)CC3)c(C)o2)cc1 | ? | . | 11.2µM | . | . | .
CC(=O)Nc1cc(OC(C)=O)c2nonc2c1OC(C)=O | ? | ? | 7.1µM | . | . | .
S=C(Nc1cccc(Cl)c1)N(CCCN1CCCC1)Cc1cccn1Cc1ccc(Cl)cc1 | / | 10µM | ? | . | / | .
Cc1ccc(CNS(=O)(=O)c2ccc3c(c2)OCCO3)cc1 | ? | . | . | . | / | /
Cc1cc(C)nc(NN=C(c2ccccc2)c2ccccc2)n1 | ? | . | 17.8µM | . | / | .[10 µM]
Cc1c(-c2ccccc2)oc2cc(O)ccc2c1=O | / | / | / | . | . | .[1.9 µM]
[O-][n+]1onc2c1CCc1c-2nn(-c2ccccc2Cl)[n+]1[O-] | . | ? | 11.2µM | . | . | .
N/N=C1/c2ccccc2N[C@H]1OC(=O)Nc1cccc(Cl)c1 | / | / | / | . | / | .[10 µM]
Cc1cc(C(=O)N/N=C/c2cc([N+](=O)[O-])ccc2O)c2ccccc2n1 | ? | . | 7.08µM | . | / | .[10 µM]
CCc1cc2cc(C)c(C)cc2nc1SCC(=O)Nc1cc(C)on1 | . | . | .[9.22 µM] | ? | / | .[10 µM]
COCCCNCC(O)COc1ccccc1F (stereo not given) | / | . | . | . | / | .
COc1cc2ccc(=O)oc2cc1O | ? | / | / | 10µM! | . | .[1.9 µM]
CN1CCN(CCCBr)CC1 | / | / | / | . | / | .[10 µM]
SMILES | LMNA splice mod | NPSR antagonist | HTT aggregate | IMPase Li cell | IMPase inh | HTT cytoprotect
CC1=C(C(=O)OCc2ccc3c(c2)OCO3)C(c2ccc(Cl)cc2)NC(=O)N1 (stereo not given) | ? | . | 1µM | . | . | .
O=C(N/N=C/c1cc([N+](=O)[O-])ccc1O)c1cc(-c2ccccc2)nc2ccccc12 | ? | . | . | . | . | .[10 µM]
O=C1ON=C(c2ccc(Cl)cc2)/C1=C/c1ccc(O)cc1 | ? | 6.3µM | . | . | / | .
Cc1sc2ncnc(NCC3COc4ccccc4O3)c2c1C (stereo not given) | ? | . | ? | . | . | .[10 µM]
CCc1ccc(NC(=O)CSc2nc3ccccc3c(=O)n2CCCN2CCC(C)CC2)cc1 | / | ? | 22.4µM | . | / | .
CCCCCCCCC | / | / | / | . | / | .
Cc1ccc(-c2cc(C(=O)NCCCN3CCOCC3)no2)cc1 | . | . | 3.16µM | . | . | .
O=C(NC1CCCCCCC1)c1cc(COc2ccc3ncccc3c2)on1 | ? | . | 3.2µM | . | / | .
CCN(CC)C(=O)CSc1nc(N)c(C#N)c(-c2cccs2)c1C#N | . | . | . | . | . | .[10 µM]
Nc1nc(N)c(-c2ccccc2)s1 | / | / | . | / | / | .
c1ccc(CNc2cc(-c3ccoc3)ncn2)cc1 | ? | / | / | . | / | .
Cc1ccc(C(=O)C2=C(O)C(=O)N(c3ncccn3)C2c2cccc(Cl)c2)o1 (stereo not given) | . | . | . | ? | ? | .
COc1cc([N+](=O)[O-])cc(/C=N/NC(=O)C(C)Nc2cccc(C)c2)c1O (stereo not given) | ? | . | 10µM | . | . | .[10 µM]
CCc1nnc(NC(=O)CSc2ccc(-c3cccs3)nn2)s1 | / | . | . | 4µM | / | .
Cn1c(=O)c2c(ncn2CCO)n(C)c1=O | ? | . | . | . | . | 2.5µM!
CC(C)c1ccc(-c2nc(N3CCCCC3)[nH]c(=O)c2C#N)cc1 | . | . | . | . | . | .[10 µM]
Cc1cc(C)c(O)c(-c2cc(C(=O)Nc3ccc(S(=O)(=O)N4CCOCC4)cc3)[nH]n2)c1 | ? | 13µM | 20µM | . | . | .[0.074 µM]
CCc1cc2ccc(OC)cc2nc1SCC(=O)NNC(C)=O | / | . | .[9.22 µM] | . | / | .[10 µM]
Brc1ccc(N/N=C(/N=Nc2nn[nH]n2)c2ccccc2)cc1 | ? | . | 7.1µM | . | / | .
COc1ccc(CC(N)C(=O)NC2C(CO)OC(n3cnc4c(N(C)C)ncnc43)C2O)cc1 (stereo not given) | / | / | 12.6µM | . | / | .
CCOC(=O)N1CCC(NC(=O)C2CCCN(Cc3nc(-c4cccc(Cl)c4)oc3C)C2)CC1 (stereo not given) | ? | . | 7.94µM | . | . | .
CO[C@@H]1COC(=O)[C@@H](CCSC)NC(=O)C/C=C\[C@@H](C)COC(=O)CCC[C@H]1C | / | / | / | / | / | .[10 µM]
O=C(CC(c1ccccc1)c1ccccc1)Nc1ccc(Cl)cn1 | . | 10µM | ? | . | . | .
COc1cc(OC)cc(C(=O)N[C@H](C(=O)Nc2nc(-c3ccc(OC)c(OC)c3)cs2)C(C)C)c1 | / | . | .[9.22 µM] | / | / | .[10 µM]
COC(=O)[C@@]1(Cc2ccccc2)[C@@H]2C(=CC(=O)[C@H]2CC(=O)C(=O)N(C)C)CN1C(=O)c1ccccc1 | ? | . | ? | . | / | ?
O=c1c2ccccc2sc2nc(C3CCCCC3)n(Cc3ccco3)c(=O)c12 | ? | 10µM | . | . | . | .[0.074 µM]
COc1ccc(N2C(=O)C(Cl)=C(Oc3cccc(OC)c3)C2=O)cc1 | ? | 10µM | ? | . | / | ?
CCOc1ccc(C2C(C(=O)c3ccco3)=C(O)C(=O)N2Cc2cccnc2)cc1 (stereo not given) | . | . | . | . | . | .
CCOC(=O)c1cnc2c(Cl)cc(Cl)cc2c1Nc1ccccc1OC | / | / | / | / | . | /
